# Inconclusive results are not listed. A call without a number means that no potency is given here. Active and inactive are the calls of the source. Unless noted, calls come from the whole dose curve.
# Key:
# [1] = Primary qHTS for inhibitors of SARS-S pseudo-typed particle cell entry (AID 1479145); settings: outcome: dose series up to 57.1 µM unless noted; note: nearly all actives have a fitted effect of over 45% in size
# [2] = Primary qHTS for Huh7 cytotoxicity: counterscreen for inhibitors of MERS-S pseudotyped particle cell entry (AID 1479147); settings: outcome: dose series up to 57.1 µM unless noted
# [3] = Primary qHTS for inhibitors of MERS-S pseudo-typed particle cell entry (AID 1479149); settings: outcome: dose series up to 57.1 µM unless noted; note: nearly all actives have a fitted effect of over 60% in size
# [4] = Primary qHTS for Vero E6 cytotoxicity: counterscreen for inhibitors of SARS-S pseudo-typed particle cell entry (AID 1479150); settings: outcome: dose series up to 57.1 µM unless noted
# [5] = Cytotoxicity counterscreen for inhibitors of SARS-CoV-2 cell entry (AID 1645845); settings: outcome: dose series up to 57.1 µM unless noted; note: nearly all actives have a fitted effect of over 50% in size
# In short: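 48 h compound treatment (after 1 h preincubation), HEK293-ACE2 cells, 37 C/5% CO2; ATP luminescence endpoint; normalized to cell wells and media blanks.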
# [6] = target: Cytochrome P450 2D6 (Homo sapiens) (UniProt P10635); assay: Cytochrome P450 family 2 subfamily D member 6 (CYP2D6) small molecule antagonists: luciferase biochemical (cell-free) qHTS assay (AID 1645840; active = well fitted curve in the direction sought with a large enough effect in the repeat runs; an effect the other way counts as inactive or inconclusive; note: nearly all actives have a fitted effect of over 55% in size; note: potency is the fitted concentration of half-maximal effect)
# In short: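 P450-Glo luminescent screen: recombinant CYP2D6 enzyme–proluciferin substrate mix preincubated with compound 10 min at room temperature, then NADPH regeneration added for 1 h at room temperature. Detection reagent added for 20 min; luciferin light read as relative luminescence units.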
# [7] = Primary qHTS to identify inhibitors of SARS-CoV-2 cell entry (AID 1645846); settings: SARS-CoV-2 pseudovirus cell entry assay, luminescence; for Potency: activity change, negative = inhibition: at 57.1 µM (top of the series) unless noted, outcome: at 57.1 µM (top of the series) unless noted; for all read-outs here: nearly all actives have a fitted effect of over 45% in size
# In short: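 Luminescence readout (Bright-Glo luciferase) 48 h after pseudoparticle addition. HEK293-ACE2 cells, 1500/well; compound pre-incubation 1 h; Normalized to spike PP and bald PP.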
# [8] = Confirmatory qHTS to identify inhibitors of SARS-CoV-2 cell entry (AID 1645844); note: potency is the fitted concentration of half-maximal effect; nearly all actives have a fitted effect of over 45% in size
# In short: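 Luminescence from a luciferase reporter, read 48 hr after pseudotyped-particle addition, gives entry signal, normalised to spike-bearing PP wells and bald PP lacking fusion protein wells. Cells are Expi293F stably expressing human ACE2, compound-pretreated 1 hr.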
# [9] = target: Phospholipid hydroperoxide glutathione peroxidase GPX4 (Homo sapiens) (UniProt P36969); assay: Primary qHTS Assay for Inhibitors of Recombinant Selenoprotein Glutathione Peroxidase 4 (GPX4) (AID 1845192; active = well fitted curve in the direction sought with a large enough effect; an effect the other way counts as inactive or inconclusive; note: nearly all actives have a fitted effect of over 65% in size; note: potency is the fitted concentration of half-maximal effect)
# In short: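 NADPH consumption, followed by fluorescence at 340/450 nm between 0 and 15 min, reports GPX4 activity via coupled glutathione reductase (100 nM). Enzyme 200 nM was pre-exposed to compound 30 min; 0.5 mM cumene hydroperoxide and 1 mM GSH served as substrates.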
# [10] = target: Glutathione peroxidase 1 (Homo sapiens) (UniProt P07203); assay: Primary qHTS Assay for Inhibitors of Recombinant Selenoprotein Glutathione Peroxidase 1 (GPX1) (AID 1845191; active = well fitted curve in the direction sought with a large enough effect; an effect the other way counts as inactive or inconclusive; note: nearly all actives have a fitted effect of over 65% in size)
# In short: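 10 nM GPX1 + cpd, 30 min RT; start w/ 1 mM GSH, 0.5 mM cumene hydroperoxide, 0.5 mM NADPH, 100 nM GR, 0.01% BSA; buffer 50 mM Tris-HCl pH 7.5, 2 mM EDTA, 150 mM NaCl; Fl 340/450, 0 & 15 min.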
# [11] = Confirmatory qHTS for VERO E6 Cytotoxicity Assay: Counterscreen for SARS-CoV-2 CPE Assay (AID 1508605); note: nearly all actives have a fitted effect of over 60% in size
# Chain of Cytochrome P450 2D6 (Homo sapiens) (P10635 whole entry, looked up): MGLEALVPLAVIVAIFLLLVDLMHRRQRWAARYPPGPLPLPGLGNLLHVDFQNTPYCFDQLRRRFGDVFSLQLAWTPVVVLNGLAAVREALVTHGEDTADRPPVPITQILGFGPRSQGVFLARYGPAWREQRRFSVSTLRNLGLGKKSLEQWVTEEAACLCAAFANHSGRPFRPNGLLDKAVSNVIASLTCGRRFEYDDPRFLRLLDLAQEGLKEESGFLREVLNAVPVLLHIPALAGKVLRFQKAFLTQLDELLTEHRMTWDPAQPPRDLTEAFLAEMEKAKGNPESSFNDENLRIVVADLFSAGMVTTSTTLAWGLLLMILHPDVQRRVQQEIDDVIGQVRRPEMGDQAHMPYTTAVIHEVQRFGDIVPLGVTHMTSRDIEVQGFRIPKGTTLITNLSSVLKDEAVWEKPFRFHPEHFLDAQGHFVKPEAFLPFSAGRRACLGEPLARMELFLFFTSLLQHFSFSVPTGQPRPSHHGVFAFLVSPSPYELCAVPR
# Chain of Phospholipid hydroperoxide glutathione peroxidase GPX4 (Homo sapiens) (P36969 whole entry, looked up): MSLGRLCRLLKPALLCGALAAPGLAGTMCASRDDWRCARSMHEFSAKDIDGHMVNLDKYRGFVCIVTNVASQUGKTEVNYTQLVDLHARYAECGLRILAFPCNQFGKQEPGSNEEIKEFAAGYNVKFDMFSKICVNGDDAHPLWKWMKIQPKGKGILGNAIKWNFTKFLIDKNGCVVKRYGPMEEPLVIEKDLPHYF
# Chain of Glutathione peroxidase 1 (Homo sapiens) (P07203 whole entry, looked up): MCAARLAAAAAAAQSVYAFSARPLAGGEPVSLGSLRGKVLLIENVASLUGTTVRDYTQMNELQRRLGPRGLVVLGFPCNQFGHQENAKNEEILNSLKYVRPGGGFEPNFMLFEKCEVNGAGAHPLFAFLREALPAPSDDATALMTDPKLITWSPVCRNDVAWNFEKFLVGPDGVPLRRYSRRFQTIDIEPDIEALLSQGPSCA
structure (smiles),measurement,setting,value
FC(F)(F)C(F)(F)C(F)(F)C(F)(F)C(F)(F)C(F)(F)F,Potency,[1],inactive
same,Potency,[2],inactive
same,Potency,[3],inactive
same,Potency,[4],inactive
same,Potency,[5],inactive
CCCCOC(=O)C(=O)Nc1cccc(-c2nn[nH]n2)c1,Potency,[1],inactive
same,Potency,[2],inactive
same,Potency,[3],inactive
same,Potency,[4],inactive
C[C@H]1O[C@]2(CS1)CN1CCC2CC1,Potency,[1],inactive
same,Potency,[2],inactive
same,Potency,[3],inactive
same,Potency,[4],inactive
same,Potency,[5],inactive
C[C@]12C[C@@H]3S[C@H]3C[C@@H]1CC[C@H]1[C@H]3CC[C@@H](O)[C@@]3(C)CC[C@@H]12,Potency,[1],inactive
same,Potency,[2],inactive
same,Potency,[3],inactive
same,Potency,[4],inactive
same,Potency,[6],inactive
same,Potency,[5],inactive
same,Potency,[7],inactive
CCCCc1cc2c(=O)c(C(=O)OC)c[nH]c2cc1OCc1ccccc1,Potency,[1],inactive
same,Potency,[2],inactive
same,Potency,[3],inactive
same,Potency,[4],inactive
O=C(Cn1c(=O)sc2ccc(Cl)cc21)N1CCN(CCO)CC1,Potency,[1],inactive
same,Potency,[2],inactive
same,Potency,[3],inactive
same,Potency,[4],inactive
same,Potency,[5],inactive
COc1ccc(C(=O)Nc2ccccc2CCC2CCCCN2C)cc1 (stereo not drawn),Potency,[1],inactive
same,Potency,[2],inactive
same,Potency,[3],inactive
same,Potency,[4],inactive
C=C1C[C@@H]2CC[C@@]34C[C@H]5O[C@H]6[C@@H](O3)[C@H]3O[C@H](CC[C@@H]3O[C@H]6[C@H]5O4)CC(=O)C[C@@H]3[C@@H](OC)[C@@H](C[C@H](O)CN)O[C@H]3C[C@H]3O[C@@H](CC[C@@H]1O2)C[C@@H](C)C3=C,Potency,[1],inactive
same,Potency,[2],inactive
same,Potency,[3],inactive
same,Potency,[4],inactive
same,Potency,[8],221 nM (active)
same,Potency,[5],inactive
same,"activity change, negative = inhibition",[7]; at 11.3 µM (top of the series),-91.9%
same,"activity change, negative = inhibition",[7]; at 57.1 µM (top of the series),-84.4%
Cc1cc(Nc2ccccc2C(=O)O)ccc1Cl,Potency,[1],inactive
same,Potency,[2],inactive
same,Potency,[3],inactive
same,Potency,[4],inactive
same,Potency,[5],inactive
CCCCCc1ccc(C)cc1O,Potency,[1],inactive
same,Potency,[2],inactive
same,Potency,[3],inactive
same,Potency,[4],inactive
same,Potency,[5],inactive
CCCCCCCCCCCCCCCC(=O)OCC(=O)[C@@]1(O)[C@H](C)C[C@H]2[C@@H]3CCC4=CC(=O)C=C[C@]4(C)[C@@]3(F)[C@@H](O)C[C@@]21C,Potency,[1],inactive
same,Potency,[2],inactive
same,Potency,[3],inactive
same,Potency,[4],inactive
same,Potency,[5],inactive
O=c1[nH]cnc2c([C@@H]3N[C@H](CO)[C@@H](O)[C@H]3O)c[nH]c12,Potency,[1],inactive
same,Potency,[2],inactive
same,Potency,[3],inactive
same,Potency,[4],inactive
same,Potency,[5],inactive
CC1(C)[C@H](C=C(Cl)Cl)[C@@H]1C(=O)OCc1c(F)c(F)cc(F)c1F,Potency,[1],inactive
same,Potency,[2],inactive
same,Potency,[3],inactive
same,Potency,[4],inactive
same,Potency,[6],inactive
same,Potency,[5],inactive
same,Potency,[7],inactive
same,Potency,[9],inactive
CC(Cc1ccc2c(c1)OCO2)NCC(O)c1ccc(O)c(O)c1 (stereo not drawn),Potency,[1],inactive
same,Potency,[2],inactive
same,Potency,[3],inactive
same,Potency,[4],inactive
same,Potency,[6],674 nM (active)
same,Potency,[5],inactive
same,Potency,[10],inactive
same,Potency,[9],15800 nM (active)
CC(C)(C)c1ccc(CN2CCN(C(c3ccccc3)c3ccc(Cl)cc3)CC2)cc1 (stereo not drawn),Potency,[1],inactive
same,Potency,[2],inactive
same,Potency,[3],inactive
same,Potency,[4],inactive
same,Potency,[11],inactive
CC(C)C[C@H](NC(=O)[C@@H](Cc1c[nH]c2ccccc12)NC(=O)[C@H](Cc1ccc(O)cc1)NC(=O)[C@H](CO)NC(=O)[C@H](Cc1c[nH]c2ccccc12)NC(=O)[C@H](Cc1cnc[nH]1)NC(=O)[C@@H]1CCC(=O)N1)C(=O)N[C@@H](CCCN=C(N)N)C(=O)N1CCC[C@H]1C(=O)NCC(N)=O,Potency,[1],inactive
same,Potency,[2],inactive
same,Potency,[3],inactive
same,Potency,[4],inactive
CC=CC1=C(C(=O)O)N2C(=O)[C@@H](NC(=O)[C@H](N)c3ccc(O)cc3)[C@H]2SC1,Potency,[1],inactive
same,Potency,[2],inactive
same,Potency,[3],inactive
same,Potency,[4],inactive
same,Potency,[5],inactive
CN(CC(O)CO)C(=O)c1c(I)c(NC(=O)C(CO)CO)c(I)c(C(=O)N(C)CC(O)CO)c1I (stereo not drawn),Potency,[1],inactive
same,Potency,[2],inactive
same,Potency,[3],inactive
same,Potency,[4],inactive
same,Potency,[5],inactive
C[N+]1(C)[C@@H]2CC(OC(=O)C(O)(c3cccs3)c3cccs3)C[C@H]1[C@H]1O[C@@H]12 (stereo partly drawn),Potency,[1],inactive
same,Potency,[2],inactive
same,Potency,[3],inactive
same,Potency,[4],inactive
CCOC(=O)C=C(C)C=CC[C@@H](C)CCCC(C)C,Potency,[1],inactive
same,Potency,[2],inactive
same,Potency,[3],inactive
same,Potency,[4],inactive
same,Potency,[6],inactive
same,Potency,[5],inactive
same,Potency,[10],inactive
same,Potency,[9],inactive
CN(CCCCCCCCCCN(C)C(=O)Oc1cccc([N+](C)(C)C)c1)C(=O)Oc1cccc([N+](C)(C)C)c1,Potency,[1],inactive
same,Potency,[2],inactive
same,Potency,[3],inactive
same,Potency,[4],inactive
same,Potency,[5],inactive
CCc1ccc(Nc2c(F)c(F)cc(F)c2F)c(CC(=O)O)c1,Potency,[1],inactive
same,Potency,[2],inactive
same,Potency,[3],inactive
same,Potency,[4],inactive
CCCCC[C@H](O)/C=C/[C@@H]1[C@@H](C/C=C/CCCC(=O)O)[C@@H](O)C[C@H]1O,Potency,[1],inactive
same,Potency,[2],inactive
same,Potency,[3],inactive
same,Potency,[4],inactive
same,Potency,[5],inactive
CCOC(=O)COc1ccc2c(=O)cc(-c3ccccc3)oc2c1,Potency,[1],inactive
same,Potency,[2],inactive
same,Potency,[3],inactive
same,Potency,[4],inactive
same,Potency,[5],inactive

# Reference: PubChem BioAssay (NCATS)
